S1P4 antag – blocks the human S1P4 receptor; S1P4-expressing cells, antagonist mode, reporter read-out; inhibition, % at 4.98 µM; 0.26% of 220,000 active; AID 1510; in the data active = inhibition above about 29%
Target sequence (O95977 whole entry, looked up): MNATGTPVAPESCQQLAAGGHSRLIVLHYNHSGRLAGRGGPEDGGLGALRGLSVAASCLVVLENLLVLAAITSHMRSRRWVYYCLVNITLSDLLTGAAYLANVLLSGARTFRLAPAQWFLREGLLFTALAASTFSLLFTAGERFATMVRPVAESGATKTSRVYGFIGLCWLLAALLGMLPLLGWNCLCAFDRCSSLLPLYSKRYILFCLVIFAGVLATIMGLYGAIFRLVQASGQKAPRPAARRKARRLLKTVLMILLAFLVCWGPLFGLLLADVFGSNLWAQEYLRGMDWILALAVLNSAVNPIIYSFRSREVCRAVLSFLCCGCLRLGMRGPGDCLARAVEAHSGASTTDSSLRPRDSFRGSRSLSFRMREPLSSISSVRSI
Insulin prom inh – TRM-6 insulin promoter activity inhibition. TRM-6 cells (human fetal islet line), insulin promoter-eGFP reporter, imaging; reporter expression induced with tamoxifen. inhibition, % at 2 µM. 0.9% of 130,000 active;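 active = inhibition above the mean plus 3 SD, with well images judged a real hit on visual review, cut at about 60% in these data, passing the limit was not always enough; inconclusive = inhibition over the cutoff but images rejected on review; inactive = inhibition not above the cutoff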
EP2 mod – modulators of human EP2 prostaglandin E2 receptor | EP2-expressing cells, cAMP HTRF FRET, PGE2 co-stimulation | induction, % at 25 µM | 0.83% of 260,000 active;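 active = compounds whose cAMP rise, as percent of the full-agonist control response, exceeds 60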;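 note: rat C6 glioma line stably carrying human EP2 under a CMV promoter; the protocol text gives 20 µM as final concentration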
S1P4 agonist – activates the human S1P4 receptor | S1P4-expressing cell line, agonist reporter assay | activation, % at 4.98 µM | AID 1509 | 0.35% of 220,000 active; in the data active = activation above about 11%
S1P3 antagonist – S1P3 (human) receptor antagonism | 0.27% of 170,000 active | inhibition, % at 4.98 µM | CHO S1P3 NFAT-BLA reporter, FRET fluorescence, antagonist mode | Q99500 | AID 485;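 active = inhibition above the plate cutoff, the mean inhibition of test wells on that plate plus 3 SD, cut at about 28% in these data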;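 note: cells challenged with S1P at its EC80 of 0.8 µM; blue over green emission ratio from cleaved BLA substrate after 4 h stimulation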
EP2 antag – inhibitors of human EP2 prostaglandin E2 receptor; P43116; C6 glioma cells expressing human EP2, cAMP TR-FRET; cells stimulated with saturating PGE2; inhibition, % at 25 µM; 0.52% of 260,000 active; AID 1422;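 active = percent inhibition above 40 after rounding to a whole number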;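 note: rat C6 glioma host cells with rolipram phosphodiesterase inhibitor present; the protocol text gives 20 µM as final concentration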
EP2 cAMP induct – human EP2 receptor cAMP induction, negative in counter-screens | calls only at 20 µM (by protocol) | shares compounds with EP2 mod | C6 glioma EP2 cells, cAMP HTRF induction; plus low (about EC15) PGE2 agonist | 47% of 1,300 active | AID 1080;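 active = cAMP induction above 50% in the main assay while under 30% in all four parallel counter assays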;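 note: rat C6 glioma cells stably expressing human EP2 receptor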
Hits are given with their value; - = inactive; ? = inconclusive; . = not tested or not shown; + = active, no number. Sampled rows, rich in hits. Any-hit rate of the full collection: about 2.4%.

SMILES	S1P4 antag	Insulin prom inh	EP2 mod	S1P4 agonist	S1P3 antagonist	EP2 antag	EP2 cAMP induct
Cc1cccc(C)c1NC(=O)COc1ccc(S(=O)(=O)N2CCCC2)cc1	.	.	-	.	.	-	.
CCCCNCC(=O)Nc1sc(C)c(C)c1C(=O)OCC	-	-	-	-	.	-	-
Cc1noc(C)c1CSc1nc2ccccc2c(=O)n1-c1ccc(F)cc1F	-	.	-	-	-	.	+
Cc1cc(C)nc(SCc2nnc(SCC#N)n2-c2cccc(Cl)c2)n1	-	-	-	-	-	-	-
Cc1ccc(S(=O)(=O)Nc2ccc(Cl)cc2C(=O)c2ccc(F)cc2)cc1	-	.	67	-	-	-	-
Cc1ccc2c(c1)N(Cc1cccc(Cl)c1)C(=O)c1cccnc1O2	-	-	71.0	-	-	-	+
COc1cc(NC(=O)c2ccc(C)c(C)c2)ccc1NC(=O)c1ccco1	.	.	-	.	.	-	.
CSc1ccccc1NC(=O)CN(C)CC(=O)NCc1ccccc1	-	.	-	-	-	-	.
CCCC(=O)C1=C(O)C(C(=O)OC)C(C)(C)CC1=Nc1cccc2ccccc12 (stereo unspecified)	-	-	78	-	.	-	+
c1cncc(CN(CCN2CCOCC2)Cc2ccc(OC3CCCC3)cc2)c1	.	.	-	.	.	-	.
COC(=O)c1ccc(CSc2ncnc3c2oc2ccccc23)o1	-	.	65.6	-	-	-	-
O=C(COC(=O)c1cccnc1)Nc1ccc(F)c(F)c1F	.	.	-	.	.	-	.
COCCOC(=O)C(C)n1cnc2sc3c(c2c1=O)CCCC3 (stereo unspecified)	.	.	-	.	.	-	.
CCCc1nnc(SCC(=O)Nc2nc3ccc(OC)cc3s2)n1C	.	.	-	.	.	-	.
Cc1cc(-c2ccccc2)nc2cc(C(=O)N(Cc3ccccc3)Cc3ccccc3)nn12	-	-	72	-	.	-	+
C=CCn1c(SCc2c(C)noc2C)nc2ccccc2c1=O	-	-	71	-	.	-	-
COC(=O)CSc1nnc(COc2ccccc2)n1C	.	.	-	.	.	-	.
CCOC(=O)c1ccccc1NC1c2ccccc2C(=O)N1c1cc(C)ccn1 (stereo unspecified)	-	.	69	-	.	-	+
CCn1c2ccc(OC)cc2c2nc3ccccc3nc21	-	-	-	-	.	-	-
Cc1cccc(N=N/C(=C\O)C(=O)c2ccc(Br)cc2)c1	-	-	96.8	-	-	-	+
Cc1ccc(N(C(=O)c2snc(C(N)=O)c2N)C(C(=O)NCCC(C)C)c2ccco2)cc1 (stereo unspecified)	-	-	77.8	-	-	-	-
CCOC(=O)c1csc(NC(=O)CSc2nnnn2-c2ccc3c(c2)OCO3)n1	.	.	-	.	.	-	.
CCn1c2ccc(Cl)cc2c2nc3ccccc3nc21	-	-	-	-	.	-	+
CCCC(=O)N1CCN(c2ccc(NC(=O)c3ccc(Br)o3)cc2)CC1	-	-	-	-	-	-	.
COc1cc2[nH]c(=O)c(C(=O)NC(C)C)c(O)c2cc1OC	.	.	-	.	.	-	.
SMILES	S1P4 antag	Insulin prom inh	EP2 mod	S1P4 agonist	S1P3 antagonist	EP2 antag	EP2 cAMP induct
CCOC(=O)c1c(NC(=O)CC(C)C)sc(C(C)=O)c1C	-	-	-	-	.	-	-
COc1ccc2[nH]c(=O)c(CN(Cc3ccco3)C(=S)Nc3ccc(C)cc3C)cc2c1	.	.	-	.	.	-	.
Cc1ccc(NC(=S)NC(=O)c2ccc(Cl)cc2Cl)nc1	.	.	-	.	.	-	.
CCc1cc2cc(C)cc(C)c2nc1SCC(=O)N1CCCC1	-	-	82	-	.	-	-
COc1cc(-c2nnc(-c3ccccc3Cl)o2)cc(OC)c1OC	.	.	-	.	.	-	.
CSc1nnc(-c2cc3c(s2)-c2ccccc2CC3)o1	-	-	76	-	.	-	+
COC(=O)c1c(NC(=O)c2ccco2)sc(C(=O)NC2CCCCC2)c1C	.	.	-	.	.	-	.
Cc1occc1-c1nn(CC(=O)N2c3ccccc3CC2C)c(=O)o1 (stereo unspecified)	.	.	-	.	.	-	.
CC(=O)c1cc(C#N)c(SCc2ccccc2)nc1C	-	-	72	-	.	-	+
CC(C)(C)n1nnnc1C(c1ccncc1)N(Cc1ccccc1)Cc1ccco1 (stereo unspecified)	-	-	71	-	.	-	-
COCC(=O)Nc1nnc(SCC(=O)N(C2CCCCC2)C2CCCCC2)s1	.	.	-	.	.	-	.
Nc1c(C(=O)O)sc2nc(-c3ccccc3)c3c(c12)CCCC3	-	-	-	-	-	-	.
Cc1ccc2cccc(NC(=O)c3ccc(Br)o3)c2n1	-	-	87.3	-	-	-	+

Assay outcomes: PubChem, several laboratories
